VDR inhibitor = vitamin D3 receptor (human) inhibition; Potency, µM, for the others: max response, negative = inhibition, hits mostly inhibitors; P11473; VDR-SRC2-3 peptide fluorescence polarization, 2 h; hit rate 0.93% among 400,000; also: % is scaled to controls: 0 for no effect and ±100 for the full control effect
Target sequence (P11473 whole entry, looked up): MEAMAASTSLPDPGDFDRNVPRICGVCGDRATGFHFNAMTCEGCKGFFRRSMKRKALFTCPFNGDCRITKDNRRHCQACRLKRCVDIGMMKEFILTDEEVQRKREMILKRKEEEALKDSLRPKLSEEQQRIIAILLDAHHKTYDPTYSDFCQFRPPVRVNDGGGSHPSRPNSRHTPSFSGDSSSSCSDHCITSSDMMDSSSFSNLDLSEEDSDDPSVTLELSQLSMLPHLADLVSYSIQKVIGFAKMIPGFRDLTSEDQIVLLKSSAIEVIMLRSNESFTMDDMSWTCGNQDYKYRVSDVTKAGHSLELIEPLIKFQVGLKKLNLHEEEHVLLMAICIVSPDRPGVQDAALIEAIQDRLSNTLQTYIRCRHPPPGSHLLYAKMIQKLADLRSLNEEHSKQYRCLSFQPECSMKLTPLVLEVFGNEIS
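Measured by FP: displacement of SRC2-3 coactivator peptide from VDR by library compounds, following a two-hour ambient incubation.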
Sfp PPTase inh = inhibitors of Bacillus subtilis Sfp phosphopantetheinyl transferase; Biochemical Sfp PPTase activity, qHTS; AID 1490; Potency, µM, for inactives: largest response in the series, negative = inhibition, usual class: inhibitors; hit rate 3.5% among 310,000; Q9F4F7;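 also: the enzyme is Sfp with the accession as filed and its product quenches rhodamine fluorescence; 0% = enzyme reaction without inhibitor and -100% = no enzyme wells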
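Sfp 15 nM + cpd, 15 min RT; start w/ rhodamine-CoA 5 uM, BHQ-2-YbbR 12.5 uM (final); 50 mM Hepes pH 7.6, 10 mM MgCl2, 0.01% NP-40, 0.01% BSA; read 525/598 nm at 0 and 30 min.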
Glioma ERSR ind = induces the endoplasmic reticulum stress response in human glioma cells | U87-MG GRP78 promoter luciferase reporter, 16 h | hit rate 0.02% among 420,000 | Potency, µM, for the others: at the highest dose activation, usual class: activators; also: series mostly up to about 76 µM; % of control where 0% means no effect; nearly all actives have a fitted effect of over 35% in size
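Stably transfected U87-MG glioma cells carrying a GRP78-based luciferase sensor; 16 h compound incubation. Luminescence end-point read 10 min after Bright-Glo addition at room temperature.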
G9a inh = blocks human histone lysine methyltransferase G9a; Q96KQ7; G9a H3K9 monomethylation, AlphaScreen, 2 h; Potency, µM (series often up to 102 µM), for the others: at the highest dose activity, negative = inhibition, hits mostly inhibitors; hit rate 8.8% among 350,000; also: % is scaled to controls: 0 for no effect and ±100 for the full control effect; nearly all actives have a fitted effect of over 75% in size
Target sequence (Q96KQ7 913-1193 limits assumed): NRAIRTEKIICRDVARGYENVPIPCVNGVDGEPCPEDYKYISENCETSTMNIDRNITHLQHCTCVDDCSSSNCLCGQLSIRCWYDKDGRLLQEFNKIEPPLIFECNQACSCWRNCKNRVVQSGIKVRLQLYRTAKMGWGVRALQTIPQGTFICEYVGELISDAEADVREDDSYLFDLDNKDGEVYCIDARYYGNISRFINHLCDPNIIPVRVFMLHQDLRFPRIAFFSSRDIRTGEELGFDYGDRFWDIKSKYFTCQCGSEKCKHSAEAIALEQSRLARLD
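Step 1: enzyme (final 20 nM) with compound, 15 min RT. Step 2: substrate peptide 500 nM and SAM 20 uM, 2 h RT. Step 3: anti-H3K9me1 antibody and AlphaScreen beads, 10 min, then plate read.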
12-LOX inh = inhibitors of human 12S-lipoxygenase ALOX12. purified 12hLO, xylenol orange hydroperoxide absorbance. Potency, µM (series often up to 108 µM), for inactives: at the top dose activity change, negative = inhibition, actives largely listed as inhibitors. hit rate 1.1% among 580,000. AID 1671190. P18054; also: % is scaled to controls: 0 for no effect and ±100 for the full control effect
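Purified human 12hLO at 150 nM in 25 mM Hepes, 0.01% Triton X-100, pH 7.0, preincubated 15 min at room temperature with compound. Reaction started with 40 uM arachidonic acid, 30 min at room temperature. Hydroperoxide measured by Fe-xylenol orange, 573/405 nm absorbance ratio.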
An asterisk follows results filed as active; ? = inconclusive; . = not tested or not shown; ! = not active in a repeat; [ ] = dose if it differs, or a comment. This excerpt belongs to a sample that is enriched for hits. Calls follow the shape of the dose curve; as a rule, active = well fitted curve in the direction sought with a large enough effect; inconclusive = small, poorly fitted or top-dose-only effect, or another doubt; inactive = no such curve, though single readings can be large; an effect the other way counts as inactive or inconclusive. Potency is read from the fitted curve at half-maximal effect.

SMILES	VDR inhibitor	Sfp PPTase inh	Glioma ERSR ind	G9a inh	12-LOX inh
O=C(c1cccc(F)c1)N(Cc1cccc2[nH]ccc12)C1CC1	.	.	.	.	-7.0%
CC(=O)NC1C(=O)N(CC(C)C)c2ccccc21 (centres undefined)	-8.9%	21.6%	-2.8%	?	-13.9%
Cc1[nH]nc2c1C(c1ccc(OC(=O)c3ccco3)cc1)C(C#N)=C(N)O2 (centres undefined)	2.2%	10.6%	0.5%	24.3%[59 µM]	332.0%
N#Cc1ccsc1NC(=O)CCc1ccccc1	-15.3%	8.0%	2.1%	25.1µM*	16.7%
COc1cc(C(F)(F)F)c(C(=O)N(C)Cc2cccc(Cl)c2)cn1	-7.3%	11.4%	-3.4%	10.1%	?
S=C(c1ccccc1)N1CCN(c2ccccc2)CC1	-12.4%	.	0.8%	.	-8.1%
O=C(Cc1cccc(F)c1)N1CCC2(CC1)NC(=O)N(c1cccc(F)c1)N2	.	.	.	.	6.31µM*
Cc1cccc(NC(=O)CSc2ncnc3nc[nH]c23)c1C	3.5%	17.1%	-4.3%	44.7µM*	-23.4%
O=C(NCc1cnccn1)c1ccc(-c2ncc3cnc(-c4cccc(F)c4)cn23)cc1	.	.	.	.	-2.4%[176 µM]
CN(C)c1ccc(C(CNC(=O)COc2ccc(Cl)cc2)N2CCOCC2)cc1 (centres undefined)	1.6%	.	-7.3%	?	-13.7%
CC(C)Oc1ccc(Cn2c(-c3ccco3)n[nH]c2=S)cc1	-14.4%	?	0.2%	0.708µM*	?
CCC1(C)Cc2c(sc(NC(=S)NC(=O)c3ccccc3)c2C#N)CO1 (centres undefined)	-16.3%	-26.4%	9.1%	44.7µM*	-23.2%
COc1ccc(CNc2oc(COc3cccc(C)c3)nc2C#N)cc1	-24.9%	.	1.8%	5.01µM*	?
COc1ccc(CCC(=O)OCC(=O)c2c(N)n(CC(C)C)c(=O)n(C)c2=O)cc1	4.2%	4.5%	-2.5%	79.4µM*	4.7%
COc1ccccc1NC(=O)CN1CCSc2ccccc21	-10.4%	-13.2%	-4.8%	?	160.1%
CCOC(=O)Cc1nnc(SC(C)C(=O)Nc2cccc(F)c2)n1C (centres undefined)	.	.	.	.	6.2%
CC(C)OC(=O)c1c(-c2ccccc2Cl)csc1NC(=O)CCCC(=O)O	.	.	.	.	-2.0%
COc1cc(C(=O)Nc2ccc(N3CCCC3)nc2)cc2c1OCCO2	.	.	.	.	-6.4%
Oc1ccc(N2CCN(c3ncnc4sc(-c5ccccc5)cc34)CC2)cc1	10.3%	20µM*	-4.1%	3.16µM*	?
CCc1ccc(S(=O)(=O)N2CCCC(N3CCN(c4ccc(OC)cc4)CC3)C2)cc1 (centres undefined)	-2.5%	12.9%	-1.1%	39.8µM*	?
COc1ccc(-n2nc3cc(C)c(NC(C)=O)cc3n2)cc1	-19.0%	-12.4%	-10.8%	.	-12.3%
COc1ccc(CCC(=O)N2CCCC(Nc3ccc(C)c(C)c3)C2)cc1OC (centres undefined)	-21.1%	6.6%	2.8%	44.7µM*	-16.4%
O=C(O)Cn1cc(C(=S)N2CCOCC2)c2ccccc21	?	50.1µM*	-1.8%	?	10µM*
CCc1cccc(C)c1NC(=O)CSc1nc2ccc(N3C(=O)c4ccccc4C3=O)cc2s1	7.1%	-3.4%	-3.8%	.	25.9%
CCOC(=O)C(CC(C(=O)OCC)C(=O)OCC)C(=O)OCC	.	.	.	.	0.5%
SMILES	VDR inhibitor	Sfp PPTase inh	Glioma ERSR ind	G9a inh	12-LOX inh
COc1cccc(/C=C/C(=O)NC2CCCC2)c1OC	.	.	.	.	-11.2%
COC(=O)c1ccc(OC(=O)c2cc(Cl)ccc2Cl)cc1	.	.	.	.	-23.8%
Cc1ccc2nc(-c3ccccc3O)c(Nc3ccc4c(c3)OCCO4)n2c1	-18.9%	24.9%	-0.8%	?	-9.4%
Cc1[nH]c2ccccc2c1C(C[N+](=O)[O-])c1ccco1 (centres undefined)	1.5%	-7.1%	-4.7%	50.1µM*	?
O=c1[nH]c(C2CCCN(Cc3cccc(-c4ccsc4)c3)C2)nc2ccc(F)cc12 (centres undefined)	.	.	.	.	25.1µM*!
Cc1cc(C)cc(C(=O)NC(=S)Nc2ccc(Cc3ccncc3)cc2)c1	-15.8%	-8.8%	-1.0%	22.4µM*	44.7µM*
Cc1cc(C(=O)N/N=C/c2ccc(-c3cccc([N+](=O)[O-])c3)o2)n[nH]1	5.9%	22.4%	-5.4%	-7.6%	-2.2%
COc1ccc(C(=O)CSc2nnc(-c3ccco3)n2CC2CCCO2)cc1 (centres undefined)	-6.9%	44.7µM*	0.1%	-12.7%[59 µM]	?
CCOc1cc(/C=C2/NC(=O)NC2=O)ccc1OCc1ccccc1F	.	.	.	.	17.2%
N#Cc1nc(-c2cccc3ccccc23)oc1NCc1ccc2c(c1)OCO2	.	.	.	.	31.6µM*
CCCN1CCC(=O)N(CCO)CC1	-0.1%	12.4%	-6.7%	44.7µM*	-1.6%
COc1cccc(CN(C)CC(=O)NCc2ccc(C)cc2)c1	0.4%	-21.4%	-1.0%	14.1µM*	?
COc1cc(/C=C/C(=O)c2ccc3c(c2)OCO3)cc(Cl)c1O	?	-19.7%	20.3%	44.7µM*	?
O=C(CC1CCOCC1)Nc1ccc(Cl)c(Cl)c1	-3.4%	-2.8%	1.5%	39.8µM*	?
O=C(O)c1ccccc1NC(c1ccccc1)c1ccc2cccnc2c1O (centres undefined)	35.5µM*	.	7.4%	.	17.8µM*
Cc1cccc(-c2n[nH]c(=S)n2/N=C/c2ccc(C)o2)c1	-17.5%	?	-1.8%	2µM*	?
COc1c(CNC2CCN(Cc3ccccc3)CC2)c(C)nn1C	.	.	.	.	3.1%
Cc1nc2ccccc2c(C)c1CC(=O)N(CC(C)C)c1c(N)n(Cc2ccccc2)c(=O)[nH]c1=O	-1.1%	.	-7.1%	4.5%[0.501 µM]	-24.4%
COc1ccccc1CNC(=O)Cn1ccc2c(Cl)cccc21	.	.	.	.	13.0%
Cc1ccc(S(=O)(=O)N2CCCCC2C(=O)N2CCN(Cc3ccccc3)CC2)cc1 (centres undefined)	0.8%	-3.3%	-1.7%	11.2µM*	-32.1%
Cc1nc2cc(NC(=O)COc3ccccc3C)ccc2o1	.	.	.	.	0.4%
CC1(C)CC(=O)C(C(C2=C(O)CC(C)(C)CC2=O)c2cccs2)C(=O)C1 (centres undefined)	50.1µM*	22.4µM*	-5.6%	44.7µM*	.
COCC(=O)NC(c1ccccc1)c1ccccc1	4.1%	10.8%	-1.7%	23.1%[59 µM]	13.5%
CC1(C)CC(=O)c2c(oc3cc(O)c(O)cc23)C1	7.5%	56.2µM*	2.9%	3.55µM*	?

High-throughput results as filed in PubChem.
